# Experimental data reported in PubChem BioAssay (EPA / NIEHS).
# Where “and” joins values, the source holds several entries; their conditions need not be identical. Equal values may be shown once. Some structures have more than one record in an assay (separate samples or runs), and their calls can disagree. Calls of active or inactive are those of the source. Rule for the calls: active = hit-call score of the fitted dose curve at least 0.9, where 1 is the maximum; inactive = score below 0.9.
# Experiments:
# [1] = read-out: Tissue Factor, F3 (gene 2152); experiment: BSK_CASM3C_TissueFactor: BioMAP Diversity Plus: CASM3C Assay for Tissue Factor Biomarker Activity (AID 2283052); settings: primary human coronary artery smooth muscle cells; actives raise or lower the signal;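 note: cell surface tissue factor protein level read by ELISA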
# [2] = read-out: Urokinase-type plasminogen activator receptor (uPAR), PLAUR (gene 5329); experiment: BSK_CASM3C_uPAR: BioMAP Diversity Plus: CASM3C Assay for Urokinase-type plasminogen activator receptor (uPAR) Biomarker Activity (AID 2283054); settings: primary human coronary artery smooth muscle cells; actives raise or lower the signal;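 note: cell-surface uPAR protein level quantified by ELISA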
# [3] = read-out: Vascular cell adhesion molecule 1 (VCAM1), VCAM1 (gene 7412); experiment: BSK_CASM3C_VCAM1: BioMAP Diversity Plus: CASM3C Assay for Vascular cell adhesion molecule 1 (VCAM1) Biomarker Activity (AID 2283055); settings: primary human coronary artery smooth muscle cells; actives raise or lower the signal;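 note: VCAM-1 protein level quantified by ELISA on the cells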
# [4] = read-out: Epidermal growth factor receptor (EGFR), EGFR (gene 1956); experiment: BSK_hDFCGF_EGFR: BioMAP Diversity Plus: hDFCGF Assay for Epidermal growth factor receptor (EGFR) Biomarker Activity (AID 2283057); settings: primary human foreskin fibroblasts; actives raise or lower the signal
# How it was run: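 EGFR levels by ELISA in human dermal fibroblast cultures, 24 h post-treatment, fitted bidirectionally versus DMSO. Parallel wells stained with sulforhodamine B to detect overt cytotoxicity.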
# [5] = read-out: Interleukin-8 (IL8), CXCL8 (gene 3576); experiment: BSK_hDFCGF_IL8: BioMAP Diversity Plus: hDFCGF Assay for Interleukin-8 (IL8) Biomarker Activity (AID 2283058); settings: primary human foreskin fibroblasts; actives raise or lower the signal
# How it was run: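 Primary human foreskin fibroblasts (hDFCGF system) dosed with chemical; IL-8 measured by ELISA 24 hours later. Bidirectional curve fitting relative to DMSO baseline; cytotoxicity tracked in parallel cultures by SRB total protein staining.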
# [6] = BSK_hDFCGF_Proliferation: Cell Proliferation Assessment in the BioMAP Diversity Plus: hDFCGF Assay (AID 2283059); settings: primary human foreskin fibroblasts;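 note: curves fitted for both rise and fall of signal versus DMSO baseline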
# How it was run: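 Total protein read at 560 nm after 0.1% SRB staining of TCA-fixed human skin fibroblasts, […]. Activity is fitted in both directions relative to DMSO as baseline.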
# [7] = read-out: Macrophage colony-stimulating factor (MCSF), CSF1 (gene 1435); experiment: BSK_hDFCGF_MCSF: BioMAP Diversity Plus: hDFCGF Assay for Macrophage colony-stimulating factor (MCSF) Biomarker Activity (AID 2283060); settings: primary human foreskin fibroblasts; actives raise or lower the signal
# How it was run: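 Human foreskin fibroblast primary cultures; M-CSF measured by ELISA 24 hours after chemical dosing. Bidirectional fitting relative to DMSO, with overt cytotoxicity tracked by parallel SRB total-protein staining (0.1% SRB, 10% TCA fixation, 560 nm).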
# [8] = read-out: Interferon-gamma inducible Protein 10 (IP10), CXCL10 (gene 3627); experiment: BSK_hDFCGF_IP10: BioMAP Diversity Plus: hDFCGF Assay for Interferon-gamma inducible Protein 10 (IP10) Biomarker Activity (AID 2283053); settings: primary human foreskin fibroblasts; actives raise or lower the signal
# How it was run: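 ELISA quantification of IP-10 after a 24 h chemical exposure of human dermal foreskin fibroblast primary cultures. Both increases and decreases versus DMSO fitted.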
# [9] = BSK_hDFCGF_SRB: Viability Assessment in the BioMAP Diversity Plus: hDFCGF Assay (AID 2283061); settings: primary human foreskin fibroblasts;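 note: cells exposed to compound for 24 h before the read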
# How it was run: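 Human foreskin fibroblasts in 96-well plates were treated 24 h. Total protein was measured by 0.1% SRB staining after 10% TCA fixation, read at 560 nm. Data were fitted bidirectionally against DMSO.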
compound,measurement,setting,value
O=P(O)(O)CCC(F)(F)C(F)(F)C(F)(F)C(F)(F)C(F)(F)C(F)(F)C(F)(F)C(F)(F)F,outcome,[1],inactive
same,outcome,[2],inactive
same,outcome,[3],inactive
same,AC50,[4],29 µM (active)
same,outcome,[4],inactive
same,outcome,[5],inactive
same,AC50,[6],39.9 µM (active) and 49.4 µM (active)
same,outcome,[7],inactive
CC[N+](CC)(CC)Cc1ccccc1,outcome,[1],inactive
same,outcome,[8],inactive
same,outcome,[2],inactive
same,outcome,[3],inactive
same,outcome,[4],inactive
same,outcome,[5],inactive
same,outcome,[6],inactive
same,outcome,[7],inactive
O=C1OC2(c3ccccc31)c1cc(I)c(O)c(I)c1Oc1c2cc(I)c(O)c1I,outcome,[1],inactive
same,outcome,[2],inactive
same,outcome,[3],inactive
same,AC50,[4],1.88 µM (active)
same,outcome,[5],inactive
same,AC50,[6],15.2 µM (active)
same,AC50,[7],4.57 µM (active)
COc1cccc(O)c1,outcome,[1],inactive
same,outcome,[2],inactive
same,outcome,[3],inactive
same,outcome,[4],inactive
same,outcome,[5],inactive
same,outcome,[6],inactive
same,outcome,[7],inactive
same,outcome,[9],inactive
CCCCCCCCCCCCCCC,outcome,[1],inactive
same,outcome,[2],inactive
same,outcome,[3],inactive
same,outcome,[4],inactive
same,outcome,[5],inactive
same,outcome,[6],inactive
same,outcome,[7],inactive
OCCN1CN(CCO)CN(CCO)C1,outcome,[1],inactive
same,outcome,[2],inactive
same,AC50,[3],32.8 µM (active)
same,outcome,[4],inactive
same,outcome,[5],inactive
same,AC50,[6],25.8 µM (active)
same,AC50,[7],20 µM (active)
CC(C)(C)c1ccc(O)c(O)c1,outcome,[1],inactive
same,outcome,[2],inactive
same,AC50,[3],4.99 µM (active)
same,outcome,[4],inactive
same,outcome,[5],inactive
same,AC50,[6],7.12 µM (active)
same,AC50,[7],31.1 µM (active)
NC(=NCCCCCCN=C(N)/N=C(\N)Nc1ccc(Cl)cc1)/N=C(\N)Nc1ccc(Cl)cc1,AC50,[1],2.1 µM (active)
same,AC50,[2],4.86 µM (active)
same,AC50,[3],9.65 µM (active)
same,outcome,[5],inactive
same,AC50,[6],1.44 µM (active)
same,AC50,[7],4.84 µM (active)
same,AC50,[9],4.77 µM (active)
CC1=NN(c2ccccc2)C(=O)C1,outcome,[1],inactive
same,outcome,[2],inactive
same,outcome,[3],inactive
same,outcome,[4],inactive
same,outcome,[5],inactive
same,outcome,[6],inactive
same,outcome,[7],inactive
CCOC(=O)CN[C@@H](C(=O)N1CC[C@H]1C(=O)NCc1ccc(/C(N)=N/O)cc1)C1CCCCC1,outcome,[1],inactive
same,outcome,[2],inactive
same,outcome,[3],inactive
same,outcome,[4],inactive
same,outcome,[5],inactive
same,outcome,[6],inactive
same,outcome,[7],inactive
Clc1ccc(Nc2nnc(Cc3ccncc3)c3ccccc23)cc1,AC50,[1],8.4 µM (active)
same,outcome,[2],inactive
same,outcome,[3],inactive
same,outcome,[5],inactive
same,outcome,[6],inactive
same,outcome,[7],inactive
CCCCC(CC)C(=O)OCCOCCOCCOCCOC(=O)C(CC)CCCC (stereo unspecified),outcome,[1],inactive
same,outcome,[2],inactive
same,outcome,[3],inactive
same,outcome,[4],inactive
same,outcome,[5],inactive
same,outcome,[6],inactive
same,AC50,[7],20 µM (active)
N=C(N)c1ccc(OCCCCCOc2ccc(C(=N)N)cc2)cc1,outcome,[1],inactive
same,outcome,[3],inactive
same,AC50,[4],29.1 µM (active)
same,AC50,[5],20.9 µM (active)
same,AC50,[6],12.1 µM (active)
same,AC50,[7],20.6 µM (active)
CCCCCCCCCCCCOS(=O)(=O)O,outcome,[1],inactive
same,outcome,[2],inactive
same,outcome,[3],inactive
same,AC50,[4],20 µM (active)
same,outcome,[5],inactive
same,AC50,[6],16 µM (active)
same,AC50,[7],30.9 µM (active)
same,AC50,[9],28 µM (active)
CC(=O)Nc1ccc(O)cc1,outcome,[1],inactive
same,outcome,[2],inactive
same,outcome,[3],inactive
same,outcome,[4],inactive
same,outcome,[5],inactive
same,outcome,[6],inactive
same,outcome,[7],inactive
same,outcome,[9],inactive
O=C(c1ccccc1)c1ccccc1,outcome,[1],inactive
same,outcome,[2],inactive
same,outcome,[3],inactive
same,outcome,[4],inactive
same,outcome,[5],inactive
same,outcome,[6],inactive
same,outcome,[7],inactive
same,outcome,[9],inactive
Oc1c(Cl)cc(Cl)cc1Sc1cc(Cl)cc(Cl)c1O,outcome,[1],inactive
same,AC50,[2],20 µM (active) and 18.3 µM (active)
same,AC50,[3],20 µM (active) and 12.7 µM (active)
same,AC50,[4],0.236 µM (active)
same,outcome,[4],inactive
same,AC50,[5],4.43 µM (active) and 4.46 µM (active)
same,AC50,[6],1.08 µM (active) and 148 nM (active)
same,AC50,[7],1.46 µM (active) and 1.59 µM (active)
same,AC50,[9],1.67 µM (active) and 1.78 µM (active)
Cc1cccc2c1ccc1ccccc12,outcome,[1],inactive
same,outcome,[2],inactive
same,outcome,[3],inactive
same,outcome,[4],inactive
same,outcome,[5],inactive
same,outcome,[6],inactive
same,outcome,[7],inactive
CN(Cc1cnc2nc(N)nc(N)c2n1)c1ccc(C(=O)N[C@@H](CCC(=O)O)C(=O)O)cc1,outcome,[1],inactive
same,outcome,[2],inactive
same,outcome,[3],inactive
same,outcome,[4],inactive
same,outcome,[5],inactive
same,outcome,[6],inactive
same,AC50,[7],2.65 µM (active)
same,outcome,[7],inactive
same,outcome,[9],inactive
O=C(NO)c1ccccc1,outcome,[1],inactive
same,outcome,[2],inactive
same,outcome,[3],inactive
same,outcome,[4],inactive
same,outcome,[5],inactive
same,AC50,[6],3.81 µM (active)
same,outcome,[7],inactive
same,outcome,[9],inactive
CN(C)CCOC(c1ccccc1)c1ccccc1,outcome,[1],inactive
same,outcome,[2],inactive
same,outcome,[3],inactive
same,outcome,[4],inactive
same,outcome,[5],inactive
same,outcome,[6],inactive
same,outcome,[9],inactive
O=P(O)(O)CCC(F)(F)C(F)(F)C(F)(F)C(F)(F)C(F)(F)C(F)(F)F,outcome,[1],inactive
same,outcome,[2],inactive
same,outcome,[3],inactive
same,outcome,[4],inactive
same,outcome,[5],inactive
same,AC50,[6],15.8 µM (active) and 19.1 µM (active)
same,outcome,[7],inactive
CCCCCCCCCCCC,outcome,[1],inactive
same,outcome,[2],inactive
same,outcome,[3],inactive
same,outcome,[4],inactive
same,AC50,[5],12.9 µM (active) and 14.6 µM (active)
same,AC50,[6],11.6 µM (active) and 11.5 µM (active)
same,AC50,[7],9.32 µM (active) and 10.2 µM (active)
O=C(O)CCC(F)(F)C(F)(F)C(F)(F)C(F)(F)C(F)(F)C(F)(F)F,outcome,[1],inactive
same,outcome,[2],inactive
same,outcome,[3],inactive
same,outcome,[4],inactive
same,outcome,[5],inactive
same,outcome,[6],inactive
same,outcome,[7],inactive
OCC(F)(F)C(F)(F)C(F)(F)C(F)(F)C(F)(F)C(F)(F)C(F)(F)C(F)(F)C(F)(F)C(F)(F)C(F)(F)F,outcome,[1],inactive
same,outcome,[2],inactive
same,outcome,[3],inactive
same,outcome,[4],inactive
same,outcome,[5],inactive
same,outcome,[6],inactive
same,outcome,[7],inactive
C=CC(C)(CCC=C(C)C)OC(C)=O (stereo unspecified),outcome,[1],inactive
same,AC50,[2],20 µM (active)
same,AC50,[3],34.6 µM (active)
same,outcome,[4],inactive
same,outcome,[5],inactive
same,AC50,[6],24.7 µM (active)
same,outcome,[7],inactive
O=C1c2ccc(O)c(O)c2C(=O)c2c(O)ccc(O)c21,outcome,[1],inactive
same,AC50,[2],0.0224 µM (active)
same,outcome,[3],inactive
same,outcome,[4],inactive
same,outcome,[5],inactive
same,outcome,[6],inactive
same,outcome,[7],inactive
Cc1[nH]nc2c1N=C(c1ccccc1Cl)c1cc([N+](=O)[O-])ccc1N2,outcome,[1],inactive
same,outcome,[2],inactive
same,AC50,[3],9.37 µM (active)
same,AC50,[4],20 µM (active)
same,outcome,[5],inactive
same,AC50,[6],0.187 µM (active)
same,outcome,[7],inactive
O=C(O)CCC(F)(F)C(F)(F)C(F)(F)C(F)(F)C(F)(F)F,outcome,[1],inactive
same,outcome,[2],inactive
same,outcome,[3],inactive
same,outcome,[4],inactive
same,outcome,[5],inactive
same,outcome,[6],inactive
same,AC50,[7],0.22 µM (active)
same,outcome,[7],inactive
CCCCC=O,outcome,[1],inactive
same,outcome,[2],inactive
same,outcome,[3],inactive
same,outcome,[4],inactive
same,outcome,[5],inactive
same,outcome,[6],inactive
same,outcome,[7],inactive
same,outcome,[9],inactive
